Compound activity (PubChem BioAssay)
ASM inhibitor – human S-ASM enzyme inhibition. P17405. placental ASM, HMU-PC fluorogenic substrate, 60 min. Potency, µM (doses to about 57.5 µM), usual class: inhibitors. 340,000 compounds, 0.006% hits
Target sequence (P17405 47-631 limits assumed): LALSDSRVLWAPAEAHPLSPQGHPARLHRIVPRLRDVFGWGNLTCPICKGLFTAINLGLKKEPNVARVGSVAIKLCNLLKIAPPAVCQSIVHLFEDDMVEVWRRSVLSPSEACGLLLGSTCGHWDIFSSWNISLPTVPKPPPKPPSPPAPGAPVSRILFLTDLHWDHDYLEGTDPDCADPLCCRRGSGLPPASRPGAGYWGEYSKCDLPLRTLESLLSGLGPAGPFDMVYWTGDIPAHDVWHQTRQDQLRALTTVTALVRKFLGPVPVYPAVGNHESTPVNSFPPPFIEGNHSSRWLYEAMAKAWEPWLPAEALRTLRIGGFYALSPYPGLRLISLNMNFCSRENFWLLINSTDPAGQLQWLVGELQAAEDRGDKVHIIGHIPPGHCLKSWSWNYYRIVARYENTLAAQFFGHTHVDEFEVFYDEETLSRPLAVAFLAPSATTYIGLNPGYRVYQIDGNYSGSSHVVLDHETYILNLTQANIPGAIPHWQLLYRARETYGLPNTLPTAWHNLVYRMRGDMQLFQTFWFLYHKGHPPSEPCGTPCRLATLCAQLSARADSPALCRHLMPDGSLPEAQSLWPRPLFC
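Fluorescence read-out (Ex 386 nm, Em 447 nm) after stopping the reaction at pH 10. Enzyme: ASM from human placenta; substrate HMU-PC0, 9 uM final; 60 min, 37 °C. Compound preincubation 10 min, ambient temperature.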
TDP1 cell noCPT – qHTS for Inhibitors of human tyrosyl-DNA phosphodiesterase 1 (TDP1): qHTS in cells in absence of CPT; DT40 Tdp1-/- hTDP1 cells, no CPT, ATP luminescence, 48 h; Potency, µM (titrated, usually from 46.2 µM), usual class: inhibitors; 420,000 compounds, 15% hits; also: nearly all actives have a fitted effect of over 55% in size
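Growth kinetics read by CellTiter-Glo luminescence after ≥48 hr at 37 °C. Cells: DT40 Tdp1-/- stably carrying human TDP1, 400 per well, compound exposure in the absence of CPT (DMSO vehicle).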
IL-1B inflam inh – inhibitors of inflammasome signaling (IL-1 beta secretion). THP-1 LPS/ATP IL-1B secretion, AlphaLISA, 16 h; stronger effect = lower value. activity change, % at 57.5 µM. 360,000 compounds, 4.7% hits. AID 743279; in the data active = activity change below about -50%; inconclusive = mostly about -30% to -49%
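Secreted IL-1B measured by AlphaLISA bead assay after 16 h compound exposure of THP-1 cells; compounds (final up to 57.5 uM) added 1 h before LPS (250 ng/mL) and ATP (1.25 mM) stimulation; lower signal means less secretion.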
TDP1 cell CPT – DT40-hTDP1 cell growth loss with CPT; AID 686979; 420,000 compounds, 12% hits; chicken DT40 Tdp1-/-;hTDP1 cells + 20 nM CPT, ATP luminescence, 48 h; Potency, µM (top dose mostly 46.2 µM), most hits filed as inhibitors; also: nearly all actives have a fitted effect of over 55% in size
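Chicken DT40 Tdp1-/- cells complemented with human TDP1, 400 cells/well, exposed to compounds plus 20 nM camptothecin for at least 48 h at 37 C; viability read as ATP content by CellTiter-Glo luminescence.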
TGFb inhibitor – inhibitors of TGF-b signaling. HepG2 CAGA-GFP TGF-b/SMAD3 reporter, GFP fluorescence, 18 h; TGF-beta stimulated, 500 pg/mL final. Potency, µM (highest dose often 46.1 µM), most hits filed as inhibitors. 410,000 compounds, 1.2% hits. AID 588855; also: nearly all actives have a fitted effect of over 65% in size
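Inhibition was scored as loss of TGF-beta-induced (500 pg/mL final, 18 hours, 37 degrees C) GFP in HEPG2 cells carrying a CAGA-GFP reporter, in DMEM with 1% FBS. Well GFP was summed per cell; Activity was normalised to unstimulated and stimulated DMSO wells, then concentration-response fitting.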
HepG2 viability – kills HepG2 cells in TGF-b inhibitor counter-screen | HepG2 CAGA-GFP viability, ATP luminescence, 18 h | Potency, µM (titrated, usually from 46.1 µM), most hits filed as cytotoxic | 410,000 compounds, 0.76% hits
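HepG2 CAGA-GFP cells (1000/well, DMEM with 1% FBS) received compound, then TGF-beta at 500 pg/mL final, and were incubated 18 hours at 37 degrees C. Viability was read by CellTiter-Glo luminescence. Media-only wells were set as complete cell-killing and DMSO as no toxicity.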
Numbers stand for hits; 0 = inactive; ? = inconclusive; - = no result given; ! = not active in a repeat. Most compounds without a hit are left out; they make up all but 19% or so of the library. Unless noted, calls follow the shape of the dose curve; as a rule, active = well fitted curve in the direction sought with a large enough effect; inconclusive = small, poorly fitted or top-dose-only effect, or another doubt; inactive = no such curve, though single readings can be large; an effect the other way counts as inactive or inconclusive.

SMILES | ASM inhibitor | TDP1 cell noCPT | IL-1B inflam inh | TDP1 cell CPT | TGFb inhibitor | HepG2 viability
CCCCCCCCCn1c2c(c(=N)c3c1CCC3)CCCC2 | 0 | 0.018µM | -99 | 0.026µM | 6.3µM | 0
Cc1cc(NS(=O)(=O)c2ccc(NC(=O)/C=C/c3ccc(C)o3)cc2)nc(C)n1 | 0 | 18µM | 0 | 15µM | 0 | 0
O=c1oc2ccccc2cc1-c1csc(Cc2nc(-c3ccc(Br)cc3)cs2)n1 | 0 | 16µM | 0 | ? | 0 | 0
N#C/C(=C\c1c(N2CCC(C(N)=O)CC2)nc2ccccn2c1=O)C(=O)NC1CCCCC1 | 0 | ? | 0 | 0 | 0 | 0
CCOC(=O)c1ccc(N2C(=O)C=C(N3CCOCC3)C2=O)cc1 | 0 | 0 | 0 | 0 | 0 | 0
CC12CNCC(C)(CN(C(c3ccccc3)c3ccccc3)C1)C2 | 0 | 13µM | -81 | 16µM | ? | 0
CCCCNC(=O)c1ccc2c(c1)ncn2-c1cc(OC)ccc1OC | - | ? | - | ? | 0 | 0
CCCCOC(=O)c1ccc(NC(=O)/C(C#N)=C/c2ccc(C)o2)cc1 | - | 0 | - | 0 | 0 | 0
COc1ccc(C(=O)N2CCN(C3CCCCC3)CC2)cc1OC | 0 | ? | 0 | 0 | 0 | 0
O=C1CCSc2ccc(Cl)cc2N1Cc1cccc(Cl)c1 | 0 | 21µM | 0 | ? | 0 | 0
Cc1cccc(NC(=O)c2cccc(C(=O)Nc3cccc(C)c3)n2)c1 | 0 | 0 | 0 | 0 | 0 | 0
O=C1c2cccc(OCC(=O)N3CCCc4ccccc43)c2CCN1Cc1ccc(Br)cc1 | 0 | 18.4µM | 0 | 18.4µM | 0 | 0
N#Cc1ccc(C(=O)OCCCc2cc3ccccc3c(=O)o2)cc1 | 0 | 0 | 0 | 0 | ? | 0
O=C(COC(=O)c1ccccc1C(=O)c1ccc(Cl)c([N+](=O)[O-])c1)NC1CC1 | 0 | 16µM | -103 | 18µM | ? | 16µM
CCOc1cc(S(=O)(=O)n2c(C)nc3ccccc32)ccc1F | 0 | ? | 0 | ? | 0 | 0
CC(C)(C)OC(=O)N1CCN(C(=O)c2ncn(Cc3ccccc3)c2C(=O)N2CCN(C(=O)OC(C)(C)C)CC2)CC1 | 0 | 0 | 0 | 0 | 0 | 0
COc1ccc(NC(=O)CCCc2nnc3n(C(C)C)c(=O)c4sccc4n23)cc1Cl | - | 23µM | - | 13µM | 0 | 0
C/C(=N\NC(=O)CCC(=O)Nc1ccc(C)c(C)c1)C1CC1 | 0 | 0 | 0 | 0 | 0 | 0
Cc1cc(N2CCN(c3ccccc3)CC2)n2cnnc2n1 | - | ? | - | ? | 0 | 0
Cc1ccccc1-n1c(SCC(=O)c2c(N)n(C)c(=O)n(C)c2=O)nc2sc3c(c2c1=O)CCCC3 | 0 | 23µM | 0 | 18µM | 0 | 0
O=C(C[C@H]1CC[C@H]2[C@@H](COC[C@@H](O)CN2C(=O)c2cnccn2)O1)NCc1ccc(Oc2ccccc2)cc1 | - | ? | 0 | ? | - | -
COc1ccc(-c2cnc3c(NC(C)=O)cc(-c4ccc(C(=O)N5CCOCC5)cc4)cn23)cc1OC | - | 23µM | ? | ? | 0 | 0
COc1cc(CCN(C(=O)c2cc3ccccc3[nH]2)C(C)c2nc3ccccc3[nH]2)cc(OC)c1 (stereo not drawn) | - | ? | 0 | ? | ? | 0
Cc1ccc([N+](=O)[O-])c2c1C(N1CCCC1)C(C)(C)O2 (stereo not drawn) | 0 | ? | 0 | ? | 0 | 0
CCCCc1c(C)c(C#N)c2[nH]c3ccccc3n2c1=O | 0 | 16µM | 0 | 23µM | 3.2µM | 0
SMILES | ASM inhibitor | TDP1 cell noCPT | IL-1B inflam inh | TDP1 cell CPT | TGFb inhibitor | HepG2 viability
COc1ccc(C(NC(=O)C2CCCCC2)c2c(O)ccc3ccccc23)cc1 (stereo not drawn) | 0 | 18µM | 0 | ? | ? | 0
CS(=O)(=O)c1cccc(C(=O)Nc2ccc3c(c2)OCCCO3)c1 | 0 | 0 | 0 | 0 | 0 | 0
O=C(Nc1cccc(S(=O)(=O)N2CCCCC2)c1)c1ccccc1NS(=O)(=O)c1ccc(F)cc1 | 0 | 21µM | 0 | ? | ? | 0
CC[C@]12c3[nH]c4cc(CCC(=O)N(C)C)ccc4c3CCN1C(=O)[C@@H](CC(=O)NCCC1=CCCCC1)C[C@@H]2C(=O)N1CCN(C(=O)c2ccco2)CC1 | 0 | 0 | 0 | 0 | 0 | 0
O=C(N/N=C/C(Cl)=C/c1ccccc1)c1ccc2c(c1)OCO2 | 0 | 21µM | 0 | ? | 0 | 0
COC(=O)c1cc(=O)n(CCc2ccccc2F)c(=Nc2ccc(F)c(Cl)c2)s1 | 0 | 8.2µM | -101 | 15µM | ? | 0
O=C(Nc1ccc(F)c(Cl)c1)C1CCCC1 | 0 | 0 | 0 | 0 | 0 | 10µM
CCOC(=O)C1(C)CCCCCN1C(=O)/C=C/c1ccccc1 (stereo not drawn) | - | 16µM | 0 | 16µM | 0 | 1µM
O=C(Nc1cc(S(=O)(=O)N2CCCC2)ccc1OCC(F)(F)F)c1ccncc1 | - | 0 | 0 | 0 | 0 | 0
NS(=O)(=O)OCCCc1ccccc1 | 0 | 0 | 0 | ? | 0 | 0
COc1ccccc1NC(=O)COC(=O)C1CC1 | 0 | 0 | 0 | 0 | 0 | 0
O=C(N/N=C/c1cc2c(cc1Br)OCO2)c1cccnc1 | 0 | ? | ? | 0 | 0 | 0
CCOCCCNC(=O)/C(C#N)=C/c1ccc(-c2ccc(S(=O)(=O)N3CCOCC3)cc2)o1 | 0 | 8.2µM | 0 | 12µM | 0 | 0
C#CCNC(=O)C1=C[C@@H](c2csc3ccccc23)C[C@@H](OCc2ccc(CO)cc2)O1 | 0 | ? | 0 | 16µM | ? | 0
CCOC(=O)c1[nH]c(C)c(C(=O)c2ccc(C)cc2)c1C | 0 | 2.1µM | 0 | 2.3µM | 0 | 0
Cc1nc(C(F)(F)F)ccc1C(=O)N1CCC(C)(C(=O)O)C1 (stereo not drawn) | - | 0 | 0 | 0 | 0 | 0
Cc1ccc(CNS(=O)(=O)c2ccc3c(c2)n(C)c(=O)c(=O)n3C)cc1 | 0 | 0 | 0 | 0 | 0 | 0
Cc1ccc(S(=O)(=O)N(C)c2ccc(OCC(=O)OCc3cccc(Br)c3)cc2)cc1 | 0 | 0 | 0 | ? | 0 | 0
CCOC(=O)c1scc(-c2ccccc2)c1S(=O)(=O)N1CCN(c2ccccc2OC)CC1 | - | 13µM | - | 8.2µM | ? | 0
CCCCCCCCCCCCCCCC(=O)OCC1OC(n2ccc(N)nc2=O)C(O)C1O (stereo not drawn) | 0 | 0.651µM | 0 | 0.517µM | 0 | 0
COc1cc2c(cc1OC)n(CC(=O)Nc1ccccc1)c(=O)n1nc(-c3ccccc3)nc21 | - | 0 | - | 0 | 0 | 0
